Counter-ions that a name gives are not always drawn.
Tested on: Clostridium sporogenes DSM 1664
Assay: growth (OD595) fold change vs plate DMSO controls (fold change (ratio)); higher = more growth
Settings: incubation time: 27 h, anaerobic, 37 °C
In short: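 Growth is expressed as the fold change relative to the median of the DMSO control wells on each plate. Cultures in mGAM were grown anaerobically in 96-well plates for 27 h at 37 °C, shaken, and read at 595 nm. Readings were blank-subtracted, corrected for compound background with 20 µM compound solutions in water, and converted to OD with a calibration factor of 5. Fold changes above 1.5 were set to NA, and each value is the mean of 2 biological replicates.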

| Compound | growth |
| --- | --- |
| Oc1c(Cl)cc(Cl)c2cccnc12 [Chloroxine] (20 µM) | 1.12 |
| O=C1NCCN1CCN1CCC(c2cn(-c3ccc(F)cc3)c3ccc(Cl)cc23)CC1 [Sertindole] (20 µM) | 0.981 |
| CCSc1ccc2c(c1)N(CCCN1CCN(C)CC1)c1ccccc1S2 [Thiethylperazine maleate] (20 µM) | 1.26 |
| Cc1ccsc1/C=C/C1=NCCCN1C [Morantel tartrate] (20 µM) | 1.2 |
| COc1cc(C)nc(-n2nc(C)cc2OC)n1 [Epirizole] (20 µM) | 0.918 |
| CCC1(c2ccccc2)NC(=O)N(C)C1=O (centres undefined) [Mephenytoin] (20 µM) | 0.908 |
| CCCCCCCC/C=C\CCCCCCCCCCCC(=O)O [Erucic acid] (20 µM) | 0.975 |
| C#CCN(C)CCCOc1ccc(Cl)cc1Cl [Clorgyline hydrochloride] (20 µM) | 1.02 |
| CC1=NN(c2ccccc2)C(=O)C1 [Edaravone] (20 µM) | 0.889 |
| CC(=O)N[C@H]1[C@H]([C@H](O)[C@H](O)CO)OC(C(=O)O)=C[C@@H]1NC(=N)N [Zanamivir] (20 µM) | 0.953 |
| Cc1ccc(S(=O)(=O)NC(=O)NN2CCCCCC2)cc1 [Tolazamide] (20 µM) | 0.935 |
| CN1CCN(C2=Nc3cc(Cl)ccc3Nc3ccccc32)CC1 [Clozapine] (20 µM) | 1.01 |
| CCCNC(C)(C)C(=O)Nc1ccccc1C [Quatacaine] (20 µM) | 1.01 |
| CN(C)c1cc(NC(=O)CNC(C)(C)C)c(O)c2c1C[C@H]1C[C@H]3[C@H](N(C)C)C(=O)C(C(N)=O)=C(O)[C@@]3(O)C(=O)C1=C2O [Tigecycline] (20 µM) | 0.926 |
